Screens from PubChem BioAssay.
CBFb RUNX1 block: CBF-beta/RUNX1 interaction disruption. AlphaScreen CBFb-His/RUNX1-biotin binding, biochemical. Potency, µM (highest dose often 59.8 µM), actives largely listed as inhibitors. Q01196+Q13951. 230,000 tested, under 10 active
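Inhibition was taken as any reduction in AlphaScreen signal from the CBF-beta–RUNX1 pair (His and biotin tags, 30 nM each), measured after compound (15 min) and bead (90 min) incubations at room temperature.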
PLK1 PBD block: inhibitors of human PLK1 polo-box domain binding; P53350; Plk1 PBD binding of FITC phosphopeptide, fluorescence polarization; Potency, µM, hits mostly inhibitors; 360,000 tested, 2.8% active; AID 720504; note: series mostly up to about 57 µM; nearly all actives have a fitted effect of over 65% in size
VDR inh: vitamin D3 receptor (human) inhibition; Potency, µM, most hits filed as inhibitors; VDR-SRC2-3 peptide fluorescence polarization, 2 h; 400,000 tested, 0.93% active
Target sequence (P11473 whole entry, looked up): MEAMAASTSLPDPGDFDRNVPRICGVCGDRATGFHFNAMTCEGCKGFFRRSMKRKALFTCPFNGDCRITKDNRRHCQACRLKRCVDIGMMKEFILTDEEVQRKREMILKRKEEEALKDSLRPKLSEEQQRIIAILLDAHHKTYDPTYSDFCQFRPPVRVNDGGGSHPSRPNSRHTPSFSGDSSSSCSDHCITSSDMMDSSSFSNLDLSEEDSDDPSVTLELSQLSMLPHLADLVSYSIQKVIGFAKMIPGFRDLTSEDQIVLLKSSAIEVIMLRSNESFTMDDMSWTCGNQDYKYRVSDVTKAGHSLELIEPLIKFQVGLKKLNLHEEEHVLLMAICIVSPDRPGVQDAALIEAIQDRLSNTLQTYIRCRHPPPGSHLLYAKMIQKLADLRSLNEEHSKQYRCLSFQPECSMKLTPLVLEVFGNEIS
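Signal is fluorescence polarization, reporting how far test compounds block the interaction of VDR with the SRC2-3 coregulator peptide after a 2 h room-temperature incubation.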
hERG WT inh: KCNH2 (human, wildtype) channel inhibition. U2OS, BacMam KCNH2, thallium flux FluxOr; hits give low values. activity change, % at 1.84 µM. 340,000 tested, 0.37% active. AID 720551;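 active = maximum activity change below -70%; inconclusive = maximum activity change between -70% and -50%; inactive = maximum activity change above -50%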
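U2OS cells were transduced with wild-type KCNH2 virus (2.03 x 10^8 / mL) for 4 h at room temperature, then cultured overnight at 37 C. Thallium flux was read with FluxOr dye. Rate constants were normalized to DMSO controls.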
KCNH2 3.1 block: KCNH2 3.1 (human) potassium channel inhibition. U2OS KCNH2 3.1, thallium flux FluxOr; hits give low values. activity change, % (tested at about 1.8 µM). 340,000 tested, 0.95% active;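 active = maximum activity change below -70%; inconclusive = maximum activity change from -70% to -50%; inactive = maximum activity change above -50%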;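 note: thallium influx rate constant from kinetic fluorescence after stimulation buffer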
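We transduce U2OS cells with the mutant 3.1 virus, culture them overnight, load FluxOr with Red40 quencher for 45 min, then add stimulation buffer and read kinetically for 2 min to derive a normalized rate constant.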
MBNL1 CUG block: inhibitors of human MBNL1 binding to CUG repeat RNA. Q9NR56. TR-FRET MBNL1-His/biotin-(CUG)12 binding, 665/545 ratio. Potency, µM (doses to about 57.5 µM), usual class: inhibitors. 280,000 tested, 0.036% active; active = well fitted inhibition curve with a large enough effect in the signal ratio, with a control signal flat, not every such curve was filed as active; inconclusive = small, poorly fitted or top-dose-only effect, or effect the other way, or a change in a side signal; inactive = no such curve, though single readings can be large or run the other way; the % refers to the signal ratio
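Ratiometric TR-FRET (665 over 545 nm, excitation 340 nm) tracks disruption of MBNL1-His/biotin-(CUG)12 complex after 60 min at room temperature, with compounds at 92 nM to 58 uM final.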
Each line names hits and unclear results; the compound was inactive in the other large screens. This is a sample that favours compounds with a hit; in the whole collection about 3.8% have one here. Unless noted, calls come from the whole dose curve; as a rule, active = well fitted curve in the direction sought with a large enough effect; inconclusive = small, poorly fitted or top-dose-only effect, or another doubt; inactive = no such curve, though single readings can be large; an effect the other way counts as inactive or inconclusive.

O=C(Nc1ccc(S(=O)(=O)Nc2ncccn2)cc1)c1ccc(F)c(S(=O)(=O)N2CCOCC2)c1	PLK1 PBD block 30µM
C=CCOc1ccc(Br)cc1/C=C1/SC(=Nc2ccc(C(=O)O)cc2)NC1=O	PLK1 PBD block 21.2µM
COc1ccc(-c2[nH]c(-c3cccc(OC)c3)nc2SCC(=O)NCc2ccco2)cc1	KCNH2 3.1 block -105, MBNL1 CUG block inconclusive
Cc1ccc(Cn2c(=S)[nH]c3ccc(N4CCOCC4)cc3c2=O)o1	CBFb RUNX1 block inconclusive, PLK1 PBD block 21µM, VDR inh 18µM
Cc1cc(NS(=O)(=O)c2cn(C)c(C)n2)ccc1Br	none (no result: CBFb RUNX1 block, PLK1 PBD block, hERG WT inh, KCNH2 3.1 block, MBNL1 CUG block)
COc1ccc(N(CC(=O)NCCSCc2ccccc2Cl)S(C)(=O)=O)cc1Cl	KCNH2 3.1 block -74 (no result: CBFb RUNX1 block)
Cn1c(=O)c(C(=O)CN2CCc3ccccc32)c(N)n(Cc2ccccc2)c1=O	PLK1 PBD block 29.9µM, VDR inh inconclusive
CCc1ccc(/C=C/C(=O)c2ccc(N3CCOCC3)cc2)cc1	none
O=C(CCC1N=C2c3ccccc3N=C(SCc3ccccc3F)N2C1=O)NCc1ccccc1 (stereo unspecified)	none (no result: CBFb RUNX1 block, PLK1 PBD block, hERG WT inh, KCNH2 3.1 block, MBNL1 CUG block)
COCCCN1C(=O)c2ccccc2CC1(C)C(=O)NC1CCCCC1 (stereo unspecified)	none (no result: CBFb RUNX1 block, PLK1 PBD block, hERG WT inh, KCNH2 3.1 block, MBNL1 CUG block)
COc1ccc(CCNC(=O)c2c(Cl)ccc(Cl)c2OC)cc1OC	KCNH2 3.1 block -96.5 (no result: CBFb RUNX1 block)
Cc1cc(Br)ccc1-n1[nH]c(C)c(C=Nc2cccc3nsnc23)c1=O	PLK1 PBD block 26.7µM
CSc1cccc(NC(=O)c2ccc3c(c2)CCCN3S(C)(=O)=O)c1	none (no result: CBFb RUNX1 block, PLK1 PBD block, hERG WT inh, KCNH2 3.1 block, MBNL1 CUG block)
CC(C)OCCCNC(=O)c1cc2c(-c3ccc(Cl)cc3)nn(C)c2s1	none (no result: CBFb RUNX1 block, PLK1 PBD block, hERG WT inh, KCNH2 3.1 block, MBNL1 CUG block)
CCCCOc1ccc(/C=C/C(=O)Nc2ccc(C(N)=O)cc2)cc1	VDR inh 79µM
CCc1ccc(CNC(=O)c2sc3ncccc3c2-n2c(C)ccc2C)cc1	none (no result: CBFb RUNX1 block, PLK1 PBD block, hERG WT inh, KCNH2 3.1 block, MBNL1 CUG block)
CCc1ccc(CN2CCC(Oc3cc(C(=O)NC4CC4)ccc3OC)CC2)cc1	hERG WT inh -108, KCNH2 3.1 block -97 (no result: CBFb RUNX1 block, VDR inh, MBNL1 CUG block)
Cc1ccccc1OCC(=O)NCC(=O)OCC(=O)c1ccc(Br)cc1	none (no result: CBFb RUNX1 block, PLK1 PBD block, hERG WT inh, KCNH2 3.1 block, MBNL1 CUG block)
Cc1ccc(-n2c(Cc3cccs3)nnc2SCC(=O)Nc2ccc(F)c(F)c2)cc1	hERG WT inh -77
CN1CCc2c(sc(/N=C/c3cccs3)c2C(N)=O)C1	VDR inh 32µM, MBNL1 CUG block inconclusive
CCOCc1nnc(NC(=O)c2cc(C(=O)OC)cc([N+](=O)[O-])c2)s1	PLK1 PBD block 26.7µM, MBNL1 CUG block inconclusive
COc1ccc(-c2cc(C(=O)Nc3c(C)nn(Cc4ccc(F)cc4)c3C)no2)cc1OC	none (no result: CBFb RUNX1 block, PLK1 PBD block, hERG WT inh, KCNH2 3.1 block, MBNL1 CUG block)
O=S(=O)(c1ccc2ccccc2c1)N1CCOCC1	none (no result: CBFb RUNX1 block)
CN(Cc1ccccc1)C(=O)C1CCN(S(=O)(=O)c2cccc3nsnc23)CC1	PLK1 PBD block 3.4µM, VDR inh inconclusive, MBNL1 CUG block inconclusive (no result: CBFb RUNX1 block)
COC(=O)C1=C(C(=O)OC)[C@@H]2N(C)c3ccc(OC)cc3[C@@]23C[C@@H](C(=O)OC)N(S(=O)(=O)c2ccc(C#N)cc2)C3=N1	none (no result: PLK1 PBD block, VDR inh, hERG WT inh, KCNH2 3.1 block, MBNL1 CUG block)
O=C(Nc1ccc([N+](=O)[O-])cn1)c1cc(-c2cccc(Br)c2)nc2ccccc12	KCNH2 3.1 block -81
CCOc1ccc(C(=O)NCC(c2ccco2)S(=O)(=O)c2ccc(C)cc2)cc1 (stereo unspecified)	none (no result: CBFb RUNX1 block, PLK1 PBD block, hERG WT inh, KCNH2 3.1 block, MBNL1 CUG block)
CC(=O)N1CCN(C(=O)CSc2ncnc3sc(C)c(C)c23)CC1	PLK1 PBD block 30µM (no result: CBFb RUNX1 block, MBNL1 CUG block)
Cn1cccc1Cc1nnc(SCC(=O)Nc2ccccc2)n1-c1ccc(F)cc1	PLK1 PBD block inconclusive
CCOc1ccccc1CNc1nc2nc(C)cc(C)n2n1	none (no result: CBFb RUNX1 block, PLK1 PBD block, hERG WT inh, KCNH2 3.1 block, MBNL1 CUG block)
CC(=O)c1ccccc1OC(=O)COc1ccc([N+](=O)[O-])cc1	PLK1 PBD block 21µM, VDR inh inconclusive, MBNL1 CUG block inconclusive (no result: CBFb RUNX1 block)
Cc1cc(OC(C)C(=O)NCc2cccnc2)c2c(C)cc(=O)oc2c1 (stereo unspecified)	PLK1 PBD block 27µM (no result: CBFb RUNX1 block)
O=c1cc(-c2ccccc2)ss1	PLK1 PBD block 12µM, VDR inh inconclusive (no result: CBFb RUNX1 block, MBNL1 CUG block)
CC(C)(C)OC(=O)N1CCC(c2c(C(=O)NCCN3CCOCC3)cnn2-c2cccc(Cl)c2)CC1	none (no result: CBFb RUNX1 block, PLK1 PBD block, hERG WT inh, KCNH2 3.1 block, MBNL1 CUG block)
